# An excerpt weighted towards active compounds, which were near 2.4% of everything screened.
# ASK1 primary: inhibitors of human ASK1 kinase. Q99683. inhibition, % at 7.44 µM. actives 0.99% (n = 22,000). AlphaScreen MKK6 phosphorylation by ASK1, luminescence; in the data active = inhibition above about 35%;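 also: 0% = median of compound wells and 100% = no enzyme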
# ULK1 inh: inhibitors of human ULK1 kinase. inhibition, % at 5.96 µM. actives 1.9% (n = 30,000). AlphaScreen Atg13 phosphorylation by ULK1, luminescence; in the data active = inhibition above about 43%;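 also: 0% = median of compound wells and 100% = no enzyme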
# An asterisk follows results filed as active; x = not tested or not shown.
SMILES,ASK1 primary,ULK1 inh
Cc1ccc(-c2ncn(-c3ccc(Nc4nccc(-c5cc(F)cc(N(C)C)c5)n4)cc3)n2)cn1,-14.8,-24.8
CC(C)n1cnc2c(NCc3nc4ccccc4[nH]3)nc(Nc3cccc(N(C)C)c3)nc21,-0.8,12.3
O=C(NCCO)C1CCN(c2ccc(N3CCCC3CO)nn2)CC1 (stereo not drawn),-4.7,-3.8
CN(C)CCOc1cc(-c2cn[nH]c2)ccc1NC(=O)C1CC(=O)c2ccccc2C1 (stereo not drawn),-4.6,-13.4
CC(=O)c1ccc(Nc2nccc(-c3ccc(NS(C)(=O)=O)cc3)n2)cc1,-22.4,55.1*
O=C(NCCOc1ccccc1)c1cccc(N2CCOCC2)c1,-7.8,-6.8
O=S(=O)(O)c1cc(I)c(O)c2ncccc12,x,45.1*
Cc1cnc(Nc2ncccn2)nc1NC1CC1,-21.5,15.8
c1ccc(Nc2nc(Nc3ccc4ncccc4c3)nc3nc[nH]c23)cc1,-29.1,24.4
CC(=O)Nc1ccc(Nc2ccnc(Nc3ccc(C(F)(F)F)cc3)n2)cc1,28.9,-11.3
c1ccc2c(c1)CC(c1nc3ccc(-c4ccncc4)cc3[nH]1)CCO2 (stereo not drawn),-4.5,-20.0
O=C(Nc1ccc2[nH]ncc2c1)C1CCN(C(=O)c2cc3cc(F)ccc3[nH]2)CC1,24.9,9.6
O=C(Cc1cn(-c2ccc(N3CCN(Cc4ccc5c(c4)OCO5)CC3)nn2)c2ccccc12)Nc1ccccc1,-2.2,-0.3
Cc1ncn(-c2ccc(Nc3ncc4cccc(-c5cncc(C(=O)N6CCOCC6)c5)c4n3)cc2)n1,13.7,-0.3
CN1CCN(C(=O)c2ccc(-c3nc(NCCCN4CCCC4=O)c4ncn(CCN5CCCC5=O)c4n3)cc2)CC1,-2.9,-3.2
O=C(Nc1ccc(N2CCOCC2)cc1)c1cnc(N2CCOCC2)s1,4.0,44.8*
c1cc(-n2cnc3c(Nc4ccc(N5CCOCC5)cc4)nc(N4CCOCC4)nc32)cs1,-10.5,42.4
O=C(NCc1cccnc1)c1csc(Nc2ncccn2)n1,1.1,16.7
Fc1cc(N2CCOCC2)ccc1Nc1nccc(-c2cncc(N3CCOCC3)c2)n1,14.6,29.6
FC(F)(F)c1ccc(Cn2cnc3c(NCc4cccc(C(F)(F)F)c4)nc(N4CCN(Cc5ccc6c(c5)OCO6)CC4)nc32)cc1,28.7,15.4
CC(=O)Nc1ccc(-c2sc(NC(=O)C3COc4ccccc4O3)nc2-c2ccncc2)cc1 (stereo not drawn),6.1,-8.6
COc1ccc(-c2ncc(C)c(Nc3cc(OC)c(OC)c(OC)c3)n2)cn1,18.2,55.2*
O=c1[nH]c(C2COc3ccccc3O2)nc2ccncc12 (stereo not drawn),4.7,22.2
Nc1cc(Nc2ccccc2CO)c(C(F)(F)F)cn1,8.5,55.6*
CCS(=O)(=O)Nc1ccc(-c2ccnc(Nc3ccc(S(N)(=O)=O)cc3)n2)cc1,-7.8,60.0*
SMILES,ASK1 primary,ULK1 inh
CC(C)N(CCNc1nc(Nc2ccncn2)nc2nc[nH]c12)C(C)C,-14.8,-6.2
c1ccc(CNc2nc(N3CCN(Cc4ccc5c(c4)OCO5)CC3)nc3c2ncn3C2CCCCC2)cc1,5.6,8.1
COc1ccccc1N1C(=O)c2cccc3c(C(=O)O)ccc(c23)C1=O,x,6.7
N#C/C(=C\c1cccc(Br)c1)C(=O)Nc1cc([N+](=O)[O-])ccc1F,x,39.2
c1cncc(CNc2nc(-c3ccc(N4CCOCC4)nc3)nc3nc[nH]c23)c1,-1.5,58.5*
COc1ccc(CCNc2cc(C)nc(Nc3ccc(N4CCOCC4)cc3)n2)cc1,32.2,2.1
N[C@H]1CC[C@@H](C(=O)Nc2ccc3[nH]ncc3c2)C1,6.3,72.2*
CS(=O)(=O)Nc1ccc(-c2ccnc(Nc3ccc(-n4cncn4)cc3)n2)cc1,7.1,67.2*
O=C(NC1CC1)c1ccc2cncc(-c3ccsc3)c2n1,x,35.9
N[C@@H]1CC[C@@H](C(=O)Nc2ccc3[nH]ncc3c2)C1,-3.2,65.3*
O=C(Nc1ccc(N2CCOCC2)cc1)c1cccc(Nc2ccncc2)c1,-18.0,69.5*
CC(C)n1cnc2c(Nc3ccccc3)nc(Nc3cccnc3)nc21,-9.1,51.5*
Cc1nc(Nc2cc(Nc3ccccc3S(=O)(=O)NC(C)C)c(C(F)(F)F)cn2)cc(-c2cncnc2)n1,-1.4,45.0*
CC(=O)Nc1ccc(Nc2nc(Nc3cccc(N(C)C)c3)nc3c2ncn3Cc2ccc(C(F)(F)F)cc2)cc1,-10.7,36.7
CCCNC(=O)c1cccc(NCC)n1,16.0,3.4
Cc1noc(C)c1-c1nc(NCCN(C(C)C)C(C)C)c2ncn(-c3ccccc3)c2n1,-10.4,-1.1
Fc1ccccc1Nc1ccc2c(cnn2-c2cccc(-c3ncn[nH]3)c2)c1,5.7,-47.0
CC(C)n1cnc2c(Nc3ccc(N4CCOCC4)cc3)nc(Nc3ccncn3)nc21,14.4,52.2*
